Records with an inconclusive call do not appear. Where a call stands in place of a potency, no number is given. Active and inactive are the calls of the source. Calls come from the whole dose curve; as a rule, active = well fitted cell-killing curve with a large enough effect in the repeat runs; inconclusive = weak or mixed curves, or effect the other way; inactive = flat fitted curve, though single readings scatter.
Assay: qHTS RealTime-Glo MT Cell Viability Assay in HepG2 cells - 0 hour (AID 1224889); note: nearly all actives have a fitted effect of over 50% in size
Conditions: RealTime-Glo luminescence; series mostly up to 76.8 µM
From the text: U.S. Tox21 Program National Center for Advancing Translational Sciences [NCATS] NIH Chemical Genomics Center [NCGC] U.S. Environmental Protection Agency [EPA] National Institutes of Environmental Health Sciences [NIEHS] National Toxicology Program [NTP] U.S. Food and Drug Administration [FDA] Tox21 Assay Overview: Measure of cell viability is critical in the cell-base assay. Analysis of cell viability is necessary for the characterization of cell responses to cytotoxic drugs and environmental stress. A RealTime-Glo MT Cell Viability Assay to monitor cell viability in real time of continues cell culture during 40 hours of compound treatment was used to screen Tox21 10K library compounds in HepG2 cells. The RealTime-Glo MT Cell Viability Assay is a nonlytic, homogeneous, bioluminescent method to measure cell viability in real time using a simple, plate-based method. The assay involves adding NanoLuc luciferase and a cell-permeant prosubstrate to cells in culture. Viable cells reduce the proprietary prosubstrate to generate a substrate for NanoLuc luciferase. This substrate diffuses from cells into the surrounding culture medium, where it is rapidly used by the NanoLuc Enzyme to produce a luminescent signal. The signal correlates with the number of viable cells, making the assay well suited for cytotoxicity studies.
Tox21 Assay Protocol Summary: The mixture of HepG2 cell suspension and reagents were dispensed at 600cells/6 ul/well in 1536-well tissue culture treated black solid bottom plates using a Multidrop dispenser. After the assay plates were incubated at a 37 C/5% CO2 incubator for 5 hours, 23 nL of compounds dissolved in DMSO, positive and negative controls was transferred to the assay plate by a pintool work station. The plates were incubated at 37 C for 40 hours. The luminescence intensity were measured at 0h, 8h, 16h, 24h, 32h and 40h time points using ViewLux plate reader during compound treatment.
For `CNC(=O)/C=C(\C)OP(=O)(OC)OC`, the Potency was “inactive”. For `N#CSCc1ccccc1`, the Potency was “inactive”. In the case of `COC(=O)c1ccccc1S(=O)(=O)NC(=O)Nc1nc(C)nc(OC)n1`, the Potency is reported as “inactive”. In the case of `CCc1cccc(C)c1N(C(=O)CCl)[C@@H](C)COC`, the Potency is reported as “inactive”. For `CCCCn1cc[n+](C)c1` (tested in a mixture with another compound), the Potency was “inactive”. For `Nc1cc(Cl)ccc1Cl`, the Potency was “inactive”. In the case of `Oc1cc(Cl)c(Cl)c(Cl)c1Cl`, the Potency is reported as “inactive”. In the case of `CCC1(CC)C(=O)N=C(O)NC1=O`, the Potency is reported as “inactive”. In the case of `FC(F)C(F)(F)OCC(Cn1cncn1)c1ccc(Cl)cc1Cl` (stereo not given), the Potency is reported as “inactive”. With `c1ccc(N=NNc2ccccc2)cc1` the Potency was “inactive”. For `O=C(N[C@@H]1N=C(c2ccccc2F)c2cccc3c2N(CC3)C1=O)c1cc2ccccc2[nH]1`, the Potency was “inactive”. For `CCCCC/C=C\C/C=C\C/C=C\C/C=C\CCCC(=O)NCC(=O)O`, the Potency was “inactive”. For `COc1nc(C)nc(NC(=O)NS(=O)(=O)c2ccccc2Cl)n1`, the Potency was “inactive”. With `NC(=O)C(Cl)Cl` the Potency was “inactive”. In the case of `O.O.O.O=C([O-])[C@H]([O-])[C@@H]([O-])C(=O)[O-].O=C([O-])[C@H]([O-])[C@@H]([O-])C(=O)[O-].[K+].[K+].[Sb+3].[Sb+3]`, the Potency is reported as “inactive”. In the case of `CCC[CH2][Sn]([CH2]CCC)([O]C(C)=O)[O]C(C)=O`, the Potency is reported as “inactive”. In the case of `ClC(Cl)C(Cl)(Cl)Cl`, the Potency is reported as “inactive”. With `Clc1cc(Cl)c(-c2cc(Cl)c(Cl)cc2Cl)cc1Cl` the Potency was “inactive”. With `CCOP(=O)(OCC)Oc1nc(Cl)c(Cl)cc1Cl` the Potency was “inactive”. In the case of `Brc1cccc(-c2ccccc2)c1`, the Potency is reported as “inactive”. For `NC1CCC(CC2CCC(N)CC2)CC1` (stereo not given), the Potency was “inactive”. In the case of `CCCN`, the Potency is reported as “inactive”. In the case of `CC1CN1` (stereo not given), the Potency is reported as “inactive”. For `N#CC(C#N)=NNc1cccc(Cl)c1`, the Potency was 24.5 µM (active). With `C[N+]1(C)[C@@H]2CC[C@H]1CC(OC(=O)C(CO)c1ccccc1)C2` (stereo not given in full) the Potency was “inactive”. For `[O]=[Cr][O][Cr]=[O]`, the Potency was “inactive”. In the case of `S=C=Nc1ccccc1`, the Potency is reported as “inactive”. With `CC(Cc1ccccc1)N(C)Cc1ccco1` (stereo not given) the Potency was “inactive”. In the case of `CCN(CC)C(=S)S`, the Potency is reported as “inactive”. With `CN` the Potency was “inactive”. For `N#Cc1sc2c(=O)c3ccccc3c(=O)c=2sc1C#N`, the Potency was 21.9 µM (active). In the case of `Oc1ccc([C@H]2CNCc3c2ccc(O)c3O)cc1O`, the Potency is reported as “inactive”. With `CC[N+]1(CC)CCC(OC(=O)C(O)(c2ccccc2)c2ccccc2)C1` (stereo not given) the Potency was “inactive”. In the case of `CCN(CC)Cc1nccn1-c1ccc([N+](=O)[O-])cc1C(=O)c1ccccc1Cl`, the Potency is reported as “inactive”. In the case of `COC(=O)/C=C(\C)OP(=O)(OC)OC`, the Potency is reported as “inactive”. For `BrCCCBr`, the Potency was “inactive”. With `CCCCC(CC)COC(=O)OOC(C)(C)C` (stereo not given) the Potency was “inactive”. For `Cc1cccc(Cc2cnc[nH]2)c1C`, the Potency was “inactive”. For `CCCCc1ccccc1`, the Potency was “inactive”. For `O=C(CCCCl)c1ccc(F)cc1`, the Potency was “inactive”.

Reference: PubChem BioAssay (Tox21)
Potency is the fitted concentration of half-maximal effect.
